Sampled rows, rich in hits. Any-hit rate of the full collection: about 7.5%.
Luc counter: blocks Kinase-Glo luciferase, a counter-screen artifact. Q27757. Kinase-Glo luciferase, ATP luminescence, 8 min. Potency, µM (top dose mostly 38.3 µM), for the others: top-dose activity change, negative = inhibition, usual class: inhibitors. 200,000 tested, 0.28% active. AID 1379; further: on the % scale 0 is the no-effect control and ±100 the full control effect; nearly all actives have a fitted effect of over 60% in size
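Recombinant Kinase-Glo luciferase, 10 uM ATP (linear range), luciferin; imidazole pH 7.2 / KCl / MgCl2 / Tween / BSA buffer; 8 min RT; luminescence.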
Rab9 prom act: activators of Rab9 promoter; Potency, µM (doses to about 9.22 µM), for inactives: top-dose activation, negative = inhibition, actives largely listed as activators; AID 485297; Huh7 Rab9 promoter-luciferase reporter, luminescence, 24 h; 320,000 tested, 2.8% active; further: % of control where 0% means no effect; nearly all actives have a fitted effect of over 60% in size
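Using Huh7 cells stably transfected with Rab9 promoter–luciferase, compounds were incubated 24 h at 37 °C, 5% CO2; luciferase luminescence was read 10 min after reagent addition.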
SMN2 splice enh: increases expression of the SMN2 splice variant | HEK293 SMN2-luciferase splicing reporter, luminescence, 30-36 h | Potency, µM (top dose mostly 46.1 µM), for the others: at the highest dose activity change, positive = activation, usual class: activators | 210,000 tested, 2.8% active; further: % of control where 0% means no effect; nearly all actives have a fitted effect of over 55% in size
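HEK293 cells carry an SMN2 […]–luciferase reporter in which exon 7 inclusion puts luciferase in frame. Cells were plated 10-12 h before compound addition, then incubated 30-36 h at 37C. ONE-Glo luminescence was read; sodium butyrate at 4.5 mM final served as control.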
ELG1 genotox: genotoxicity induction in ELG1-luciferase HEK293T cells | HEK293T ELG1-luciferase reporter, luminescence, 16 h | 330,000 tested, 1.3% active | Potency, µM (highest dose often 46 µM), without a hit: at the top dose activity change, positive = activation, usual class: activators; further: % of control where 0% means no effect; nearly all actives have a fitted effect of over 60% in size
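HEK293T cells expressing luciferase-tagged ELG1 were treated with compound or DMSO for 16 hr at 37°C. Luciferase activity was then read after 30 min with ONE-Glo at room temperature; rising signal flags genetic stress.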
NPC1 prom act: NPC1 promoter activation; Potency, µM (doses to about 9.22 µM), without a hit: at the highest dose activation, actives largely listed as activators; Huh7 NPC1 promoter luciferase reporter, 24 h; 320,000 tested, 2.4% active; further: % of control where 0% means no effect; nearly all actives have a fitted effect of over 60% in size
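In 1536-well qHTS, Huh7 cells harboring an NPC1 promoter–luciferase construct received compound for 24 h; activation was quantified by luminescence following luciferase reagent addition.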
FLuc counter: firefly luciferase modulation, counter-screen for miR-21 project; Potency, µM (titrated, usually from 57.5 µM), for the others: at the top dose activity change, negative = inhibition, most hits filed as inhibitors; 360,000 tested, 6.9% active; purified FLuc, Km substrates, luminescence inhibition; P08659;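 further: plate controls were vehicle for no effect and reference inhibitor for full effect; nearly all actives have a fitted effect of over 55% in size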
Target sequence (P08659 whole entry, looked up): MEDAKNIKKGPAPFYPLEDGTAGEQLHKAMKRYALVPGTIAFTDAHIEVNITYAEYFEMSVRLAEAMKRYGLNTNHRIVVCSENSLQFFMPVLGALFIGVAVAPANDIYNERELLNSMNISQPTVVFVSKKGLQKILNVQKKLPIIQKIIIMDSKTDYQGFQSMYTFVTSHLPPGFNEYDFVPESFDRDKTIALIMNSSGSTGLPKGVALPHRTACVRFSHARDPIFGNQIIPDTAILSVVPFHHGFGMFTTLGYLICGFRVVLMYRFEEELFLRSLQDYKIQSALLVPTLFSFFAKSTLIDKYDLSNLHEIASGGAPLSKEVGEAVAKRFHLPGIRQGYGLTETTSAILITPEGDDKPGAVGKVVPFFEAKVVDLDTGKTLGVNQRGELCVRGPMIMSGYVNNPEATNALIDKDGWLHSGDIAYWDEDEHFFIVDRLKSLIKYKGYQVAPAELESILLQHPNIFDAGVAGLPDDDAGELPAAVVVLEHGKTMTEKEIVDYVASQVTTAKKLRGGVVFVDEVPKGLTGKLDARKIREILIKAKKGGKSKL
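Purified P. pyralis luciferase (10nM final) with 10uM D-luciferin and 10uM ATP (Km levels) in 50mM Tris acetate pH 7.5, 10mM Mg acetate, 0.01% Tween-20, 0.05% BSA; qHTS 6-point titration, ~60 µM downward; luminescence read.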
Starred values were filed as active, the others as inactive; ? = inconclusive; · = not tested or not shown; [ ] = dose if it differs, or a comment. The call rests on the fitted dose curve; in most records, active means well fitted curve in the direction sought with a large enough effect; inconclusive means small, poorly fitted or top-dose-only effect, or another doubt; inactive means no such curve, though single readings can be large; an effect the other way counts as inactive or inconclusive. Potency means the concentration at half of the fitted maximal effect.

SMILES | Luc counter | Rab9 prom act | SMN2 splice enh | ELG1 genotox | NPC1 prom act | FLuc counter
COc1ccc(NC(=O)c2cc(-c3ccccc3Cl)no2)cc1 | -1% | -3% | -9% | 8% | 1% | 9.5µM*
O=C(c1ccccc1)c1ccc2cc(O)ccc2c1 | · | ? | · | ? | ? | 15µM*
C/C(CC(=O)Nc1ccccc1-c1ccccc1)=N\NC(=O)COc1ccc(C)cc1Br | 3% | 22% | -11% | 23µM* | 15% | -11%
O=C(Nc1nccs1)c1ccc2nccnc2c1 | -4% | ? | -3% | 8% | ? | ?
O=C(CC1NCCNC1=O)NC1Cc2ccccc2C1 (configuration not stated) | · | -3% | · | 1% | 1% | 3%
COc1ccc(Br)c(-c2nnc(CS(=O)(=O)c3ccccc3)o2)c1 | · | 2.8µM* | · | ? | ? | 19µM*
O=C(O)CCc1nc(-c2cccs2)no1 | -2% | -1% | -6% | -1% | -6% | 2%
Cc1cc(-c2nc3ccccc3[nH]2)ccc1N | 10µM* | 0.56µM* | 6.3µM* | ? | 0.89µM* | 4.3µM*
Cc1cccc(CN2CCC(Oc3ccc(C(=O)N4CCCC4)cc3)CC2)n1 | · | 4% | · | 1% | 1% | 5%
COc1ccc(C(=O)NCC(c2ccc3c(c2)OCO3)N2CCN(C)CC2)cc1OC (configuration not stated) | · | · | · | · | · | 1%
COc1cc(C(=O)Nc2nc3c(s2)Cc2c(Br)ccc(OC)c2-3)cc(OC)c1OC | · | · | 1% | · | · | -7%
COc1cccc(CNC(=O)C2Cc3cc(S(=O)(=O)N4CCCCCC4)ccc3N2C(C)=O)c1 (configuration not stated) | · | · | · | · | · | -3%
O=C(OCc1c(-c2ccccc2)ncc2ccccc12)N1CCOCC1 | · | -4% | · | 5% | -2% | 2.7µM*
Cc1cc(NC(=O)c2c(Cl)cccc2Cl)no1 | 0% | 3% | 2% | 1% | -2% | -15%
Cc1cccc(Nc2nnc(SCC(=O)Nc3cccc(S(=O)(=O)N4CCCCC4)c3)s2)c1 | -2% | 4% | 0%[1.84 µM] | 13% | 14% | 2.7µM*
COc1ccnc(Oc2ccccc2)c1C(N)=O | · | 6% | · | 3% | 9% | -1%
O=C(/C=C\Nc1cccc(F)c1)c1ccc2c(c1)OCO2 | · | ? | · | 0.15µM* | 0.32µM* | 0.12µM*
O=C(/C=C\c1ccccc1)Nc1nccs1 | -18% | 0.89µM* | 4µM* | ? | 1.6µM* | 1.9µM*
CCc1ccc(-c2cc(C(=O)Nn3cnnc3)c3ccccc3n2)cc1 | 8.9µM* | ? | ? | ? | ? | 0.067µM*
COc1ccccc1Nc1nc2ccccc2[nH]1 | -7% | ? | 6% | 11% | ? | 9.5µM*
Nc1nc(-c2ccccn2)nc(N)c1Cc1c(F)cccc1Cl | -2% | -23% | -42% | 20% | -42% | 27µM*
COc1cc(/C=N/NC(=O)c2ccc(C)nc2)cc([N+](=O)[O-])c1O | -7% | 2% | 2% | -2% | 0% | 21µM*
COc1ccc(S(=O)(=O)c2c(O)c3ccc(C(=O)Nc4ccccc4F)cc3[nH]c2=O)cc1 | · | 4% | · | 0%[9.26 µM] | -4% | -17%
Cc1ccc(OC(=O)c2ccc3snnc3c2)cc1 | -3% | 0% | -16% | 3% | 3% | 9.5µM*
O=C(c1c(Cl)nc2sccn12)N(C(=O)c1c(Cl)nc2sccn12)c1ccc(Cl)cn1 | 3% | 18% | 13µM* | 3.7µM* | 15% | -13%
SMILES | Luc counter | Rab9 prom act | SMN2 splice enh | ELG1 genotox | NPC1 prom act | FLuc counter
O=C(Nc1cccc(NC(=O)c2cccc(F)c2)n1)c1cccc(F)c1 | · | 0% | · | -1% | -3% | 19µM*
COc1cc(-c2noc(-c3ccc(N(C)C)c([N+](=O)[O-])c3)n2)cc(OC)c1OC | · | · | · | · | · | 15µM*
Cc1cc(=O)n2[nH]c(C)cc2n1 | 1% | 3% | -15% | 0% | -4% | 2%
O=C(N/N=C/c1ccc(Br)s1)c1ccccn1 | ? | 1.4µM* | 3.5µM* | 9.2µM* | 2.8µM* | 4.8µM*
c1ccc(-c2ncc3c(ccc4ccccc43)n2)cc1 | -25% | 0.79µM* | 0.5µM* | 0.65µM* | 4µM* | 0.085µM*
CCc1ccc(NC(=O)c2cccc(C(=O)Nc3ccc(CC)cc3)n2)cc1 | · | 16% | · | 6% | 9% | 5.4µM*
Cc1ccc(C)c(NC(=O)CSc2nnc(-c3ccccc3)n2N)c1 | -2% | -9% | -13% | -6% | 1% | 2%
Cc1ccc(OCn2c(=O)sc3ccccc32)cc1 | -1% | ? | ? | 16µM* | ? | 24µM*
Cc1ccc(NC(=O)c2ccc3nc[nH]c3c2)nc1 | · | 1% | · | 10% | 3% | 2%
O=C1N=C(N2CCCC2)S/C1=C\C=C\c1ccccc1 | · | 0.56µM* | · | 1.6µM* | 1.6µM* | 0.85µM*
CN(CC(=O)Nc1ccc(Cl)c(Cl)c1)C(=O)c1cccc2cccnc12 | · | 4% | · | 0% | -5% | 3%
CCCOc1ncnc2c1[nH]c1ccccc12 | -4% | -4% | -60% | 0% | 19% | 17µM*
COc1ccc(CCNC(=O)C(C)n2nc(C)c3sc4ccccc4c3c2=O)c(OC)c1 (configuration not stated) | · | · | · | · | · | 9.5µM*
CCOc1ccc(C2=CC(c3cccc(Br)c3)n3c(nc4ccccc43)N2)cc1Cl (configuration not stated) | · | · | · | · | · | 13µM*
c1ccc2oc(-c3[nH]ncc3CN3CCSCC3)cc2c1 | · | 4% | · | -1% | 1% | -2%
COc1cc(C2C(=O)N(C3CCCCC3)CC(=O)N2CCC2=CCCCC2)ccc1OC(C)C (configuration not stated) | · | · | · | · | · | -5%
COc1ccc(Nc2nc(-c3sc(C)nc3C)cs2)cc1 | · | -17% | · | 8% | -26% | 15µM*
